Source: PubChem BioAssay (Tox21)
Inconclusive results are not listed. A number with no mark means an inactive call. Calls of active or inactive are those of the source. Calls come from the whole dose curve; as a rule, active = well fitted curve in the direction sought with a large enough effect in the repeat runs; inconclusive = weak or mixed curves; inactive = no such curve, though single readings can be large; an effect the other way counts as inactive or inconclusive.

experiment: qHTS assay to identify small molecule antagonists of the estrogen related receptor (ERR) signaling pathway from Tox21 library - cell viability counter screen (AID 1224834); conditions: ERR reporter cells viability, CellTiter-Fluor, 17.5 h; series mostly up to 92.4 µM; viability change, negative = cytotoxic: at the top concentration; note: nearly all actives have a fitted effect of over 30% in size; note: potency is the fitted concentration of half-maximal effect
In short: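 ERR reporter cells were plated 6 h before compound addition, then exposed to test compounds in DMSO for 17.5 h at 37 C. Viability was read as CellTiter-Fluor fluorescence after a 30-minute incubation at 37 C.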
% is set by controls: 0 for no effect and ±100 for the full control effect.

| SMILES | viability change, negative = cytotoxic | Potency |
| --- | --- | --- |
| CC(=O)CCC(C)=O | 5.73% | – |
| Cc1ccccc1C(=O)Nc1cccc(OC(C)C)c1 | -12.8% | – |
| CCCC(Cn1cncn1)c1ccc(Cl)cc1Cl (stereo unspecified) | – | 54.5 µM (active) |
| CCc1ccc(C(=O)NN(C(=O)c2cc(C)cc(C)c2)C(C)(C)C)cc1 | – | 8.63 µM (active) |
| BrCCCCBr | 2.15% | – |
| C[C@@H]1CC[C@H]2[C@@H](C)C(=O)O[C@@H]3O[C@@]4(C)CC[C@@H]1[C@]32OO4 | -3.11% [at 42.5 µM] | – |
| CC(C)N(CCC(C(N)=O)(c1ccccc1)c1ccccn1)C(C)C (stereo unspecified) | 0.0099% [at 42.5 µM] | – |
| C#CCOC(C(=O)OCCN(C)C)(c1ccccc1)c1ccccc1 | -0.312% [at 42.5 µM] | – |
| c1ccc(C2CC2)c(OCC2=NCCN2)c1 | 3.95% [at 42.5 µM] | – |
| Clc1cccc(SC2CCNCC2)n1 | -5.97% [at 42.5 µM] | – |
| CCCCCCCCCCOC(=O)c1ccccc1C(=O)OCCCCCCCCCC | -0.698% | – |
| [O-][Cl+]O | 7.49% | – |
| c1ccc(CN2CCNCC2)cc1 | 2.47% [at 240 µM] | – |
| OCCCBr | 4.85% | – |
| C/C(=C\c1ccccc1)[N+](=O)[O-] | – | 27.3 µM (active) |
| CNP(=O)(OC)Oc1ccc(C(C)(C)C)cc1Cl (stereo unspecified) | -11.3% | – |
| O=C(CBr)Nc1ccc(Cl)cc1C(=O)c1ccccc1F | -0.782% [at 42.5 µM] | – |

| SMILES | viability change, negative = cytotoxic | Potency |
| --- | --- | --- |
| CN(C)c1ccc(N(C)C)cc1 | -7.52% | – |
| Brc1ccc(Oc2ccccc2)cc1 | – | inactive |
| NCCCNCCCN | 3.87% | – |
| BrCC(Br)C1CCC(Br)C(Br)C1 (stereo unspecified) | -1.78% | – |
| C=C(C#N)CCC#N | -3.46% | – |
| C=CCN1CC[C@]23c4c5ccc(O)c4O[C@H]2C(=O)CC[C@@]3(O)[C@H]1C5 | -5.27% [at 42.5 µM] | – |
| O=[N+]([O-])C(Br)(CO)CO | -6.84% | – |
| CCCCCCC#N | -0.198% | – |
| CO[C@@H]1[C@H](OC(=O)NC(=O)CCl)CC[C@]2(CO2)[C@H]1[C@@]1(C)O[C@@H]1CC=C(C)C | -3.88% [at 19 µM] | – |
| O=C1c2ccccc2C(=O)C1C(=O)C(c1ccccc1)c1ccccc1 | -6.98% [at 42.5 µM] | – |
| CN1[C@@H]2CC[C@H]1CC(OC(=O)c1cc(Cl)cc(Cl)c1)C2 (stereo partly specified) | -6.73% [at 42.5 µM] | – |
| C=COC(C)=O | 0.952% | – |
| CN1C(=O)NC(=O)C(C)(C2=CCCCC2)C1=O (stereo unspecified) | -2.68% [at 42.5 µM] | – |
| CCCCCC[N+](=O)[O-] | 3.34% | – |
| O=C(NC(=O)c1c(F)cccc1F)Nc1ccc(OC(F)(F)C(F)OC(F)(F)F)c(Cl)c1 (stereo unspecified) | 1.78% [at 42.5 µM] | – |
| COc1c(C(C)(C)C)cc([N+](=O)[O-])c(C)c1[N+](=O)[O-] | 0.54% | – |

experiment: qHTS assay to identify small molecule agonists of the constitutive androstane receptor (CAR) signaling pathway - cell viability counter screen (AID 1224836); conditions: HepG2-CYP2B6-hCAR viability, CellTiter-Fluor, 23 h, PK11195 added to every well; series mostly up to 92.4 µM; viability change, negative = cytotoxic: at the top concentration; note: nearly all actives have a fitted effect of over 45% in size
In short: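 Fluorescence from CellTiter-Fluor indicates live cells after 23 h exposure. The human hepatoma line expresses hCAR and a CYP2B6-2.2kb reporter. Incubation medium contains 0.75 uM PK11195 (final).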

| SMILES | viability change, negative = cytotoxic | Potency |
| --- | --- | --- |
| Cc1ccccc1C(=O)Nc1cccc(OC(C)C)c1 | 3.68% | – |
| CCCC(Cn1cncn1)c1ccc(Cl)cc1Cl (stereo unspecified) | -13.9% | – |
| CCO[C@H]1O[C@@H]2OC3(C)CC[C@H]4[C@H](C)CC[C@@H]([C@H]1C)[C@@]24OO3 | -0.0178% [at 42.5 µM] | – |
| BrCCCCBr | 4.67% | – |
| c1cc2ccc3cccc4ccc(c1)c2c34 | -0.781% | – |
| C[C@@H]1CC[C@H]2[C@@H](C)C(=O)O[C@@H]3O[C@@]4(C)CC[C@@H]1[C@]32OO4 | -1.11% [at 42.5 µM] | – |
| CC(C)N(CCC(C(N)=O)(c1ccccc1)c1ccccn1)C(C)C (stereo unspecified) | 6.06% [at 42.5 µM] | – |
| Clc1cccc(SC2CCNCC2)n1 | -4.33% [at 42.5 µM] | – |
| [O-][Cl+]O | 2.71% | – |
| OCCCBr | 2.09% | – |
| CNP(=O)(OC)Oc1ccc(C(C)(C)C)cc1Cl (stereo unspecified) | -5.42% | – |
| O=C(CBr)Nc1ccc(Cl)cc1C(=O)c1ccccc1F | 0.468% [at 42.5 µM] | – |
| CN(C)c1ccc(N(C)C)cc1 | 8.07% | – |
| Brc1ccc(Oc2ccccc2)cc1 | – | inactive |
| C=C(C#N)CCC#N | -5.15% | – |
| CCCCCCC#N | -4.36% | – |
| CO[C@@H]1[C@H](OC(=O)NC(=O)CCl)CC[C@]2(CO2)[C@H]1[C@@]1(C)O[C@@H]1CC=C(C)C | -5.35% [at 19 µM] | – |
| O=C1c2ccccc2C(=O)C1C(=O)C(c1ccccc1)c1ccccc1 | -12.3% [at 42.5 µM] | – |
| CN1[C@@H]2CC[C@H]1CC(OC(=O)c1cc(Cl)cc(Cl)c1)C2 (stereo partly specified) | -20.6% [at 42.5 µM] | – |
| C=COC(C)=O | 11.4% | – |
| CCCCCC[N+](=O)[O-] | 0.428% | – |

experiment: qHTS assay to identify small molecule antagonists of the constitutive androstane receptor (CAR) signaling pathway - cell viability counter screen (AID 1224837); conditions: HepG2-CYP2B6-hCAR viability, CellTiter-Fluor, 23 h, co-treated with 50 nM CITCO; series mostly up to 92.4 µM; activity change, negative = cytotoxicity: at the top concentration; note: nearly all actives have a fitted effect of over 45% in size; note: potency is the fitted concentration of half-maximal effect
In short: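 HepG2 cells stably expressing hCAR and a CYP2B6-2.2kb reporter were plated and pre-incubated 4 hr at 37 C/5% CO2, then given compounds at 15 concentrations plus 50 nM CITCO (final). After 23 hr, viability was read by CellTiter-Fluor fluorescence.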

| SMILES | activity change, negative = cytotoxicity | Potency |
| --- | --- | --- |
| CC(=O)CCC(C)=O | 0.21% | – |
| Cc1ccccc1C(=O)Nc1cccc(OC(C)C)c1 | -0.854% | – |
| CCO[C@H]1O[C@@H]2OC3(C)CC[C@H]4[C@H](C)CC[C@@H]([C@H]1C)[C@@]24OO3 | -1.76% [at 42.5 µM] | – |
| BrCCCCBr | 3.95% | – |
| c1cc2ccc3cccc4ccc(c1)c2c34 | -4.79% | – |
| C[C@@H]1CC[C@H]2[C@@H](C)C(=O)O[C@@H]3O[C@@]4(C)CC[C@@H]1[C@]32OO4 | 1.25% [at 42.5 µM] | – |
| CC(C)N(CCC(C(N)=O)(c1ccccc1)c1ccccn1)C(C)C (stereo unspecified) | 5.35% [at 42.5 µM] | – |
| C#CCOC(C(=O)OCCN(C)C)(c1ccccc1)c1ccccc1 | 1.66% [at 42.5 µM] | – |
| c1ccc(C2CC2)c(OCC2=NCCN2)c1 | -13.7% [at 42.5 µM] | – |
| Clc1cccc(SC2CCNCC2)n1 | 0.461% [at 42.5 µM] | – |
| CCCCCCCCCCOC(=O)c1ccccc1C(=O)OCCCCCCCCCC | 1.32% | – |
| [O-][Cl+]O | 0.0756% | – |
| c1ccc(CN2CCNCC2)cc1 | 1.87% [at 240 µM] | – |
| OCCCBr | 11.9% | – |
| C/C(=C\c1ccccc1)[N+](=O)[O-] | – | 30.6 µM (active) |
| CNP(=O)(OC)Oc1ccc(C(C)(C)C)cc1Cl (stereo unspecified) | -6.39% | – |

| SMILES | activity change, negative = cytotoxicity | Potency |
| --- | --- | --- |
| O=C(CBr)Nc1ccc(Cl)cc1C(=O)c1ccccc1F | 4.54% [at 42.5 µM] | – |
| CN(C)c1ccc(N(C)C)cc1 | 2.53% | – |
| Brc1ccc(Oc2ccccc2)cc1 | – | inactive |
| NCCCNCCCN | -18.6% | – |
| BrCC(Br)C1CCC(Br)C(Br)C1 (stereo unspecified) | 2.09% | – |
| C=C(C#N)CCC#N | -1.53% | – |
| C=CCN1CC[C@]23c4c5ccc(O)c4O[C@H]2C(=O)CC[C@@]3(O)[C@H]1C5 | 0.387% [at 42.5 µM] | – |
| CCCCCCC#N | -1.43% | – |
| CO[C@@H]1[C@H](OC(=O)NC(=O)CCl)CC[C@]2(CO2)[C@H]1[C@@]1(C)O[C@@H]1CC=C(C)C | -18.3% [at 19 µM] | – |
| O=C1c2ccccc2C(=O)C1C(=O)C(c1ccccc1)c1ccccc1 | -14.4% [at 42.5 µM] | – |
| CN1[C@@H]2CC[C@H]1CC(OC(=O)c1cc(Cl)cc(Cl)c1)C2 (stereo partly specified) | -14.4% [at 42.5 µM] | – |
| C=COC(C)=O | 0.227% | – |
| CN1C(=O)NC(=O)C(C)(C2=CCCCC2)C1=O (stereo unspecified) | 0.826% [at 42.5 µM] | – |
| CCCCCC[N+](=O)[O-] | -2.2% | – |
| O=C(NC(=O)c1c(F)cccc1F)Nc1ccc(OC(F)(F)C(F)OC(F)(F)F)c(Cl)c1 (stereo unspecified) | -9.22% [at 42.5 µM] | – |
| COc1c(C(C)(C)C)cc([N+](=O)[O-])c(C)c1[N+](=O)[O-] | 1.86% | – |
